In the library only some 18% were active in any assay of this set; here they are far more common.
TDP1 cell CPT: qHTS for Inhibitors of human tyrosyl-DNA phosphodiesterase 1 (TDP1): qHTS in cells in presence of CPT. chicken DT40 Tdp1-/-;hTDP1 cells + 20 nM CPT, ATP luminescence, 48 h. Potency, µM (highest dose often 46.2 µM), for the others: at the highest dose activity change, negative = growth inhibition, actives largely listed as inhibitors. hit rate 12% among 420,000. AID 686979, 2013; note: nearly all actives have a fitted effect of over 55% in size
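Chicken DT40 Tdp1-/- cells complemented with human TDP1, 400 cells/well, exposed to compounds plus 20 nM camptothecin for at least 48 h at 37 C; viability read as ATP content by CellTiter-Glo luminescence.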
TDP1 inh: qHTS Assay for Inhibitors of Tyrosyl-DNA Phosphodiesterase (TDP1); hit rate 0.28% among 350,000; AID 485290, 2010; Potency, µM (series often up to 130 µM), for inactives: at the top dose activity change, negative = inhibition, most hits filed as inhibitors; Tyrosyl-DNA phosphodiesterase 1 (Homo sapiens), Q9NUW8; recombinant TDP1, AlphaScreen DNA substrate cleavage; note: nearly all actives have a fitted effect of over 40% in size
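Steps: enzyme plus compound, 15 min RT; add biotin/phosphotyrosine-FITC oligonucleotide (15 nM final), react 5 min; add donor/acceptor beads (10 ug/ml final), 10 min; read AlphaScreen. Tdp1 at 1 nM final.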
GCN5L2 inh: qHTS Assay for Inhibitors of GCN5L2; Histone acetyltransferase KAT2A (Homo sapiens), Q92830; GCN5L2 HAT assay, ThioGlo1 CoA-SH fluorescence; hit rate 0.21% among 390,000; Potency, µM (doses to about 58.9 µM), inactives show at the highest dose activity change, negative = inhibition, most hits filed as inhibitors
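Free CoA generated was detected with ThioGlo1 (50uM) fluorescence at Ex340nm/Em540nm, read immediately and after 20 min at room temperature. Enzyme, 20 nM in HEPES pH 7.5 buffer, saw compounds 15 min before adding 75uM H3(1-25) peptide and 70uM acetyl-CoA.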
PLK1 PBD block: qHTS for Inhibitors of PLK1-PDB (polo-like kinase 1 - polo-box domain): Primary Screen. Potency, µM, for the others: max response, negative = inhibition, usual class: inhibitors. hit rate 2.8% among 360,000. Plk1 PBD binding of FITC phosphopeptide, fluorescence polarization. Serine/threonine-protein kinase PLK1 (Homo sapiens), P53350; note: series mostly up to about 57 µM; nearly all actives have a fitted effect of over 65% in size
VDR inh: Inhibitors of the vitamin D receptor (VDR): qHTS; Vitamin D3 receptor (Homo sapiens), P11473; VDR-SRC2-3 peptide fluorescence polarization, 2 h; Potency, µM, inactives show max response, negative = inhibition, hits mostly inhibitors; hit rate 0.93% among 400,000; AID 504847, 2011
Target sequence (P11473 whole entry, looked up): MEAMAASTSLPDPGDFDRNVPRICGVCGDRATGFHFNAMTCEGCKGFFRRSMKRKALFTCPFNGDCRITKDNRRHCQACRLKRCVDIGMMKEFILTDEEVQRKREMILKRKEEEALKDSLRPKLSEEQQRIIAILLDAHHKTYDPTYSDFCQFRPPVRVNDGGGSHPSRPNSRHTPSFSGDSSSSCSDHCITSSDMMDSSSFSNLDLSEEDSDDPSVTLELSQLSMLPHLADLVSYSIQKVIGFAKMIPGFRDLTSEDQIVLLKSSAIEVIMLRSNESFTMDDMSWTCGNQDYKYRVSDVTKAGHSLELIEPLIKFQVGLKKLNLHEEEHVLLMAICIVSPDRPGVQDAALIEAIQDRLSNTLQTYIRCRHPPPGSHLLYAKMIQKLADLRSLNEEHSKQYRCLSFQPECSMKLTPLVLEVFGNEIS
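Measured by FP: displacement of SRC2-3 coactivator peptide from VDR by library compounds, following a two-hour ambient incubation.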
TDP1 cell noCPT: qHTS for Inhibitors of human tyrosyl-DNA phosphodiesterase 1 (TDP1): qHTS in cells in absence of CPT; DT40 Tdp1-/- hTDP1 cells, no CPT, ATP luminescence, 48 h; Potency, µM (highest dose often 46.2 µM), for the others: at the top dose activity change, negative = growth inhibition, hits mostly inhibitors; hit rate 15% among 420,000; note: nearly all actives have a fitted effect of over 55% in size
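DT40 Tdp1-/-;hTDP1 cells, no CPT (DMSO vehicle only), 400 cells/well; compounds pin-transferred; ≥48 hr, 37 °C; CellTiter-Glo 30 min RT dark, luminescence read.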
Numbers without * were called inactive; ? = inconclusive; . = no result given; [ ] = dose if it differs, or a comment. Calls come from the whole dose curve; as a rule, active = well fitted curve in the direction sought with a large enough effect; inconclusive = small, poorly fitted or top-dose-only effect, or another doubt; inactive = no such curve, though single readings can be large; an effect the other way counts as inactive or inconclusive. % is set by controls: 0 for no effect and ±100 for the full control effect; potency is the fitted concentration of half-maximal effect.

SMILES	TDP1 cell CPT	TDP1 inh	GCN5L2 inh	PLK1 PBD block	VDR inh	TDP1 cell noCPT
N=c1c(C(=O)NCC2CCCO2)cc2c(=O)n3ccccc3nc2n1CCCO (configuration not stated)	?	.	-4%	.	5%	?
COc1ccc(C(CNC(=O)c2oc3ccc(OC)cc3c2C)N2CCCC2)cc1 (configuration not stated)	23µM*	0%	2%	-5%	1%	16µM*
O=C1CSc2ccc(C(=O)N3CCCCC3)cc2N1	-15%	.	.	15µM*	.	?
O=C(NCc1ccccc1OC(F)(F)F)C1CCC(=O)N(Cc2ccccn2)C1 (configuration not stated)	16µM*	3%	-5%	12µM*	?	?
O=C(OCn1ncc(Cl)c(Cl)c1=O)c1ccc(C(F)(F)F)cc1	2.9µM*	-9%	-5%	-21%	20µM*	5.8µM*
COCCNc1nc(Oc2ccc(CC(=O)OC)cc2)c2sc(-c3ccccc3)cc2n1	?	.	.	5%	.	18µM*
Cc1cc(C)cc(NC(=S)NCCc2ccc(S(N)(=O)=O)cc2)c1	2%	3%	0%	-9%	-16%	11%
Cc1cc(C)cc(NC(=O)N2CCCN(Cc3c(F)cccc3Cl)CC2)c1	-32%	3%	-4%	-20%	18%	?
OC(COCC1CC=CCC1)Cn1cnc2ccccc21 (configuration not stated)	-24%	8%	-3%[0.501 µM]	-2%	19%	-16%
Cc1noc(C)c1COc1cccc(C(=O)OC(C)C(=O)Nc2ccc3c(c2)OCO3)c1 (configuration not stated)	1µM*	0%	-2%	-3%	-1%	0.82µM*
OCC1OC(n2cnc3c(NCc4ccccc4O)ncnc32)C(O)C1O (configuration not stated)	1.3µM*	.	.	-6%	1%	1.5µM*
Cc1c(NC(=O)C(C)OC(=O)c2cccs2)c(=O)n(-c2ccccc2)n1C (configuration not stated)	-1%	6%	3%	-17%	16%	20%
CC(C)CC(=O)N1CC=CC[C@@H](c2ccc(Cl)cc2)N(Cc2ccc(Cl)cc2)C(=O)[C@@H]1Cc1ccccc1	15µM*	.	.	-6%	-19%	13µM*
Cc1cccc(OCC(=O)N2CCC(c3nc4ccccc4o3)CC2)c1C	?	1%	-9%	.	0%	?
CN(C(=O)CN1C(=O)/C(=C/c2ccccc2Cl)SC1=S)C1CCS(=O)(=O)C1 (configuration not stated)	16µM*	5%	-12%	-26%	4%	?
O=C(NC1CCCC1)C(C1CC1)n1c(-c2cc3ccccc3[nH]2)nc2ccccc21 (configuration not stated)	?	.	.	-9%	.	?
Cc1cc(OC2CCCCC2)nc(NCc2ccccc2)n1	4%	1%	-6%	0%	-10%	5%
CCn1c(=O)[nH]c2cc(C(=O)N3CCN(c4ccccc4)CC3)ccc2c1=O	?	2%	0%	-15%	6%	?
Cc1ccccc1NC(=O)CN(C)S(=O)(=O)c1cccc2nsnc12	-6%	6%	-7%	.	6%	-26%
COc1ccccc1Oc1ncnc2c1cnn2-c1ccccc1	11%	-3%	3%	-10%	5%	?
CC(C)CO/N=C1/C[C@@H](O)[C@@H](O)[C@@H]2[C@@H]3C(=O)N(c4cccc(Oc5ccccc5)c4)C(=O)[C@H]3CC[C@H]12	.	7%[21 µM]	.	.	.	.
CCOC(=O)C1(Cc2cccc(OC)c2)CCN(CCO)CC1	1%	.	-2%	-8%	-11%	0%
C/C(=N\NC(=O)c1cc2ccccc2cc1O)c1ccc2c(c1)OCO2	2%	10%	-4%	-8%	-8%	-29%
O=C(NN1c2ccccc2CCc2ccccc21)c1ccccc1Br	21µM*	-1%	3%	-6%	-4%	?
OC[C@@H](O)[C@H](O)[C@H](O)[C@@H](O)CO	-13%	.	.	.	.	-1%
SMILES	TDP1 cell CPT	TDP1 inh	GCN5L2 inh	PLK1 PBD block	VDR inh	TDP1 cell noCPT
CCS(=O)(=O)c1ncc(N(Cc2ccco2)Cc2sccc2C)c(C(=O)Nc2cc(C)ccc2C)n1	?	3%	-10%	.	5%	21µM*
CC(Nc1nc(-c2ccc(F)cc2)cs1)c1nc2cc(C(F)(F)F)ccc2n1CCOCCO (configuration not stated)	?	.	.	2%	-16%	?
Cc1ccn2c(=O)cc(COc3cccc(NC(=O)Nc4cccc(Cl)c4C)c3)nc2c1	?	5%	-10%	.	0%	23µM*
Cc1ccc(C2(C)NC(=O)N(CC(=O)Nc3ccc(Cl)c(S(=O)(=O)N4CCCCC4)c3)C2=O)cc1 (configuration not stated)	?	1%	-15%	10%	-16%	18µM*
C=CCc1cccc(CNc2nc3ccccc3n2C)c1O	?	.	-9%	-10%	1%	14%
COC1=C(N)C(=O)c2nc(C)ccc2C1=O	5.2µM*	.	.	-20%	?	7.3µM*
CS(=O)(=O)c1ccc(C(=O)OCC(=O)NC(=O)NC2CCCCC2)cc1[N+](=O)[O-]	2.8µM*	0%	.	.	?	4.5µM*
CC[C@@]1(c2ccccc2)C(=O)N(C(=O)OC)N1C(=O)OC	8.2µM*	.	-1%	?	?	?
NC(Cc1ccccc1)c1csc(Nc2ccc(C(=O)c3ccccc3)cc2)n1 (configuration not stated)	15µM*	.	.	-4%	.	8.2µM*
COc1ccccc1-c1noc2c1C(=O)N(Cc1cn(-c3ccccc3OC)nn1)CC2	?	.	.	-8%	.	18µM*
CCN(CC)CCn1c(=N)n(CCOc2ccccc2Cl)c2ccccc21	3.7µM*	-2%	-4%	.	-9%	4.1µM*
CC(C)CC(N)c1csc(NC(=O)c2cc(C(C)(C)C)nn2Cc2ccccc2)n1 (configuration not stated)	7.3µM*	.	.	-2%	.	8.2µM*
O=S(=O)(c1ccc(F)cc1)N1CCN(c2nc(-c3cccs3)nc3cc(Cl)ccc23)CC1	.	-2%	.	.	-20%	.
Cc1ccc(CNS(=O)(=O)c2ccc(-n3cccn3)cc2)cc1	?	.	.	-12%	.	?
O=C(Nc1cccc(F)c1)c1ccc2oc(=O)n(Cc3ccccc3)c2c1	?	-1%	4%	.	4%	?
Nc1cc(N)nc(SCc2ccccc2Cl)n1	-23%	.	.	5%	.	-25%
